We go through 40 compounds from PubChem BioAssay (Tox21).

SMILES strings stand for the structures. Records with an inconclusive call do not appear. Entries that show only a call come without a potency. Unmarked numbers belong to inactive results. Active and inactive are the calls of the source. Calls come from the whole dose curve.
Potency is the fitted concentration of half-maximal effect.

5-hydroxytryptamine receptor 2A (Homo sapiens), sequence (P28223 whole entry, looked up): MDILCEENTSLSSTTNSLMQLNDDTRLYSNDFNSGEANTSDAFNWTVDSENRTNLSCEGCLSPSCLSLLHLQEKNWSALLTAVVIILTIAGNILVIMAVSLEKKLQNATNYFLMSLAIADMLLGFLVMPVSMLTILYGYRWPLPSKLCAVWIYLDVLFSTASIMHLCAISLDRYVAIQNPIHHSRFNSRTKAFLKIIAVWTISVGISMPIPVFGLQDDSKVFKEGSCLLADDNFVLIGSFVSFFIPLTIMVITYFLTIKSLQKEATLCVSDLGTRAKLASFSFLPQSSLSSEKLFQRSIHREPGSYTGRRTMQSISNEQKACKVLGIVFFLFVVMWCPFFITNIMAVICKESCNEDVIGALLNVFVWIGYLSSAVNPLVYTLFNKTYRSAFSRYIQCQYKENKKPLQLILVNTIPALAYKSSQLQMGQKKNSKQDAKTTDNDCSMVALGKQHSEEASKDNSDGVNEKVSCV

The test has as its target 5-hydroxytryptamine receptor 2A (Homo sapiens) (UniProt P28223). Briefly: 5-hydroxytryptamine receptor 2A (HTR2A) small molecule agonists, cell-based qHTS assay (AID 1963587). Note: nearly all actives have a fitted effect of over 30% in size. The conditions noted are these: HTR2A-CHO cells, calcium flux fluorescence, agonist mode; series mostly up to 76.8 µM. An excerpt: National Center for Advancing Translational Sciences [NCATS]
Division of Preclinical Innovation [DPI]
U.S. Environmental Protection Agency [EPA]
National Institutes of Environmental Health Sciences [NIEHS]
National Toxicology Program [NTP]
U.S. Food and Drug Administration [FDA]
The HTR2A receptor is a subtype of the 5-HT2 receptor that belongs to the serotonin receptor family and is a G protein-coupled receptor (GPCR). The HTR2A-CHO cell line stably expressing human 5-hydroxytryptamine receptor 2A (HTR2A) can be used for screening agonists of interactions between 5-HT2 and its ligands. The HTR2A-CHO calcium flux assay is a homogeneous fluorescence-based assay for detecting the intracellular calcium level using FDSS kinetic plate reader system.
HTR2A-CHO cells were dispensed at 2000 cells/3uL/well in 1536-well black-clear bottom plates using a Multidrop Dispenser. After the assay plates were incubated at a 37 C/5% CO2 incubator for 18 h, 3 uL of Dye Loading Buffer was transferred to the assay plate by a Flying Reagent Dispenser. The assay plates were incubated at 37 C for 1h. For agonist mode, 23 nL of compounds dissolved in DMSO, positive controls or DMSO only was transferred to the assay plate by a pin tool. The fluorescence intensity in the plates was measured using FDSS 7000EX kinetic plate reader for 2 min at 1 sec intervals.
For `COc1ccc(NC(=O)CC(C)=O)cc1`, the Potency result is “inactive”.

On to `C[C@@H]1C[C@H]2O[C@@]3(O[C@@H]2C(C)(C)O)[C@H](O)[C@@]2(C)[C@@H]4CC[C@H]5C(C)(C)[C@@H](O[C@@H]6OC[C@@H](O)[C@H](O)[C@H]6O)CC[C@@]56C[C@@]46CC[C@]2(C)[C@@H]13`, for which the Potency entry is “inactive”.

Regarding `CCC(C)O` (stereo not given), the Potency entry is “inactive”.

As to `CC(C)(O)c1ccc(C(C)(C)O)cc1`, the Potency entry is “inactive”.

`CCCCC[Si](OCC)(OCC)OCC`: the Potency result is “inactive”.

On to `c1cc(C(c2ccc(OCC3CO3)cc2)c2ccc(OCC3CO3)cc2)ccc1OCC1CO1` (stereo not given), for which the Potency result is “inactive”.

On to `O=S(=O)(O)SSS(=O)(=O)O`, for which the Potency result is “inactive”.

In the case of `CCCCO`, the Potency entry was “inactive”.

As for `C1CCC2=NCCCN2CC1`, the Potency result was “inactive”.

`CC1CN(c2ccccc2)NC1=O` (stereo not given): the Potency result was “inactive”.

Turning to `C[Si](C)(C)O[Si](O)(O)O`, the Potency result is “inactive”.

For `CC1(C)C(=O)N(Br)C(=O)N1Br`, the Potency entry is “inactive”.

Regarding `C[C@]12CC[C@H]3C(=CCc4cc(O)ccc43)[C@@H]1CCC2=O`, the Potency entry is “inactive”.

On to `O=C1CCCC(=O)O1`, for which the Potency result is “inactive”.

Regarding `CCCCOC(=O)c1ccccc1C(=O)OCC(CC)CCCC` (stereo not given), the Potency entry is “inactive”.

For the compound `O=S(=O)(O)c1cc(O)ccc1O`, the Potency result was “inactive”.

As to `C[C@H]1c2cccc(O)c2C(O)=C2C(=O)[C@]3(O)C(O)=C(C(N)=O)C(=O)[C@@H](N(C)C)[C@@H]3[C@@H](O)[C@@H]21`, the Potency entry is “inactive”.

`CCN(C(=O)N(CC)c1ccccc1)c1ccccc1`: the Potency entry is “inactive”.

For `O=S(c1cc(Cl)cc(Cl)c1O)c1cc(Cl)cc(Cl)c1O`, the Potency entry is “inactive”.

As for `CC(=O)CCC1=C(C)CCCC1(C)C`, the Potency entry was “inactive”.

As to `C[N+]1(C)CCC(OC(=O)C(O)(c2ccccc2)C2CCCC2)C1` (stereo not given), the Potency result is “inactive”.

As for `CCC(=O)OCCC(C)CCC=C(C)C` (stereo not given), the Potency result is “inactive”.

As for `COc1cc(/C=C/C(=O)CC(=O)/C=C/c2ccc(O)c(OC)c2)ccc1O`, the Potency was 22 µM (active).

For `CC(=O)OC(C(=O)c1ccccc1)c1ccccc1` (stereo not given), the Potency entry is “inactive”.

Take `Cn1ccc2cc3c(cc21)CCN3C(=O)Nc1cccnc1`: the activation is -6.77% [at 15.9 µM].

For the compound `C=Cc1ccncc1`, the Potency result was “inactive”.

Consider `CCCCCCC(C)Nc1ccc(Nc2ccccc2)cc1` (stereo not given), for which the Potency result is “inactive”.

Take `CCCCOC(=O)CCCCC(=O)OCCCC`: the Potency entry was “inactive”.

Turning to `CC1=C(C(=O)O)N2C(=O)[C@@H](NC(=O)[C@H](N)C3=CCC=CC3)[C@H]2SC1`, the Potency result was “inactive”.

In the case of `O=S1(=O)CCCC1`, the Potency result was “inactive”.

As to `C=Cc1ccc(O)c(OC)c1`, the Potency entry was “inactive”.

As for `Cc1cccc(Br)c1`, the Potency entry was “inactive”.

For the compound `Cc1ccc(C)c([N+](=O)[O-])c1`, the Potency entry is “inactive”.

As for `O=C(O)COc1ccc2ccccc2c1`, the Potency result was “inactive”.

With `Cn1cc(C(=O)[C@@H]2CCc3nc[nH]c3C2)c2ccccc21`, the Potency result is “inactive”.

`C1=CC2C3C=CC(C3)C2C1` (stereo not given): the Potency is 54 µM (active).

For the compound `C=CCOc1ccccc1OCC(O)CNC(C)C` (stereo not given), the Potency result is “inactive”.

Regarding `CC(C)COC(=O)/C=C/c1ccccc1`, the Potency entry was “inactive”.

Consider `C/C=C(\C)C(C)=O`, for which the Potency entry was “inactive”.

For `Cc1nc2ccc(CN(C)c3ccc(C(=O)N[C@@H](CCC(=O)O)C(=O)O)s3)cc2c(=O)[nH]1`, the Potency entry was “inactive”.
